What was measured:
Format in all cases: functional
[1] = target: Solute carrier family 2, facilitated glucose transporter member 1 (Homo sapiens) (UniProt P11166); test: ST_JUDE_LEISH: Cytotoxicity at 2uM final concentration against transgenic Leishmania Mexicana promastigotes LmGLUT1 that are glucose transport deficient and complemented with the human glucose transporter GLUT1. Activity is measured by DNA content using SYBR green in vitro
[2] = target: Hexose transporter 1 (Plasmodium falciparum) (UniProt O97467); test: ST_JUDE_LEISH: Cytotoxicity at 2uM final concentration against transgenic Leishmania Mexicana promastigotes LmPfHT that are glucose transport deficient and complemented with the Plasmodium falciparum hexose transporter. Activity is measured by DNA content using SYBR green in vitro
[3] = target: Glucose transporter (Leishmania mexicana) (UniProt O61059); test: ST_JUDE_LEISH: Cytotoxicity at 2uM final concentration against transgenic Leishmania Mexicana promastigotes LmGT2 that are glucose transport deficient and complemented with the L. Mexicana glucose transporter 2. Activity is measured by DNA content using SYBR green in vitro

Chain of Solute carrier family 2, facilitated glucose transporter member 1 (Homo sapiens) (P11166 whole entry): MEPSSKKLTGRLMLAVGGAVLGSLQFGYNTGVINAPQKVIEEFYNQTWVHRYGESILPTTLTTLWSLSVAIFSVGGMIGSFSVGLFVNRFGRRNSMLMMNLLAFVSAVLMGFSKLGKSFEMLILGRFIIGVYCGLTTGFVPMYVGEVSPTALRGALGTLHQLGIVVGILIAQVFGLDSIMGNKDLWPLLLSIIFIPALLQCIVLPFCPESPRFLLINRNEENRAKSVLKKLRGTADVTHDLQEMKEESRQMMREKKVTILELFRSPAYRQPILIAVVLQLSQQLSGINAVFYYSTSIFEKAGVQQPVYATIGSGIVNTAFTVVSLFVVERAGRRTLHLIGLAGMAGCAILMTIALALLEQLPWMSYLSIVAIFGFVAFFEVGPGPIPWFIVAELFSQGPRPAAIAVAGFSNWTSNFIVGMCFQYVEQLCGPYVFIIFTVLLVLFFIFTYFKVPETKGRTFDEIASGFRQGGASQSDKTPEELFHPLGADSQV

SMILES | inhibition [1] [%] | inhibition [2] [%] | inhibition [3] [%]
COc1cc2nc(N3CCC(CNC(=O)c4ccc(-c5ccc(C(=O)N(C)C)cc5OCCO)cc4)CC3)nc(N)c2cc1OC | -1.09 | 2.24 | 1.27
CCS(=O)(=O)Nc1ccc2c(c1)/C(=C(/Nc1ccc(CN3CCCCC3)cc1)c1ccccc1)C(=O)N2 | 83.1 | 89.4 | 82
CN(CCCCNC(=O)c1ccc(-c2ccccc2)cc1)C1CCc2c(O)cccc2C1 (centres undefined) | 2.79 | 2.13 | 1.18
O=C(/C=C/c1ccc(Cl)c(Cl)c1)NCCCCCN1CCC(NC(=O)Nc2ccccc2F)CC1 | 0.1 | 4.13 | -0.91
Cc1sc2ncnc(Sc3nnc(N)s3)c2c1C | 2.03 | 3.89 | 1.09
Cc1ccc(NC(=O)Nc2ccc(Br)cc2)cc1OCCN(C)C | 5.98 | 3.65 | 2.82
CS(=O)(=O)c1ccc(CNCc2cccc(-c3cccc(-c4nc5cc(F)ccc5[nH]4)c3)c2)cc1 | 2.4 | 0.6 | -2.93
O=C(/C=C/c1ccc(Cl)c(Cl)c1)NCCCCCN1CCC(NC(=O)Nc2ccc(Cl)c(Cl)c2)CC1 | 1.02 | -0.03 | 0.09
CN(Cc1ccccc1)C1CCCN(c2cc(NC(=O)c3cccs3)ccn2)C1 (centres undefined) | 0.77 | -0.06 | 0.5
COc1ccc(C2=CCN(c3ccc(Cl)c(Cl)c3)C2=O)cc1OCCN1CCCCC1 | 3.36 | 1.21 | -4.01
Cc1ccc(NC(=O)c2ccc(N3CCN(c4ccncc4)CC3)cn2)cc1F | 109 | 95.4 | 102
O=S(=O)(Nc1cccc(CCN2CCCCC2CCN2CCCC2)c1)c1ccc(Oc2ccccc2)cc1 (centres undefined) | -2.34 | 1.13 | -1.81
c1ccc(-c2ccc(CNCc3ccc(-c4cccc(-c5nc6ccccc6[nH]5)c4)cc3)s2)nc1 | 1.04 | 2.78 | 0.61
O=C(NCCc1ccccc1)N(Cc1cccc(-c2ccc(CNCCc3ccccc3)cc2)c1)C1CCN(Cc2ccccc2)CC1 | 0.95 | -0.75 | 0.12
O=C(NCc1cccc(F)c1)Nc1cccc(-c2cccc(-c3nc4ccccc4[nH]3)c2)c1 | 7.33 | 5.52 | 7.79
COc1ccc(NS(=O)(=O)c2ccccc2Br)cc1N1CCN(C)CC1 | 0.24 | -0.27 | 3.86
CCCCCCN1CCC(NCc2cccc(C(F)(F)F)c2)CC1 | 9.06 | 12.2 | 6.27
CNC(=N)c1ccc(NC(=O)Nc2ccc(C(=N)NC)cc2)cc1 | 4.64 | 1.88 | 3.62
O=C(/C=C/c1ccc(Cl)c(Cl)c1)N1CCC(CN2CCC(Cc3nc4ccccc4[nH]3)CC2)CC1 | 1.43 | 1.29 | 3.16
CCn1cc(CN2CCCC(C(=O)Nc3ccc(-c4nc5ccccc5[nH]4)cc3)C2)c(C)n1 (centres undefined) | 3.61 | 4.26 | 3.25
O=C1CCCN1CCCNCc1cccc(-c2cccc(-c3nc4cc(F)ccc4[nH]3)c2)c1 | 0.85 | 1.31 | 0.04
Cc1ccc(-n2c(=O)c3c(n4c(SC(C)C)nnc24)-c2ccccc2CC32CCCCC2)cc1 | 7.08 | 6.98 | 5.47
CC1CCN(C(=O)CSc2nc(-c3ccc(C(C)C)cc3)no2)CC1 | 7.2 | 9.21 | 6.14
CN(C)CC1CCCN1Cc1ccccc1-c1cnn(C)c(=O)c1Oc1ccccc1F (centres undefined) | 2.45 | 1.75 | 0.1
N#Cc1cc(C(=O)c2cc(Cl)ccc2O)cn(-c2cccc(C(F)(F)F)c2)c1=O | 8.27 | 7.71 | 5.33

SMILES | inhibition [1] [%] | inhibition [2] [%] | inhibition [3] [%]
Cc1cc(NC(=O)c2ccsc2)ccc1OC1CCN(Cc2ccc(F)cc2)CC1 | -0.33 | 2.48 | 1.6
N#CCSc1nnc(-c2ccccc2)c2ccccc12 | 2.6 | 9.44 | -0.1
COc1ccc(-c2nc(NC(=O)Cc3ccc4c(c3)OCCO4)sc2C)cc1 | 3.71 | 4.52 | 5.29
CN1CCN(c2ccc3[nH]c(-c4ccc(Cc5cc(Cl)ccc5OCc5ccccc5)o4)nc3c2)CC1 | 1 | 2.32 | 2.2
CN(C)Cc1ccc(-c2ccc3c(Nc4ccc(Oc5ccccn5)cc4)ccnc3c2)o1 | 0.08 | 4.31 | 2.19
NC1CCN(Cc2ccc(-c3cccc(-c4nc5cc(F)ccc5[nH]4)c3)cc2)C1 (centres undefined) | 16.9 | 14.7 | 12.8
CC(=O)c1ccccc1OCCSc1nnc(Cc2cccs2)n1C1CCCCC1 | 1.7 | 2.09 | 1.75
COC(=O)C(c1ccc(NC(=O)[C@H](CC(C)C)NC(=O)OC(C)(C)C)cc1)c1ccc(NC(=O)[C@H](CC(C)C)NC(=O)OC(C)(C)C)cc1 | -0.28 | 0.91 | 0.27
O=C(Nc1cc(Cl)ccc1Cl)N[C@H]1CCN(CCCCCNC(=O)C2CC2c2ccc(Cl)c(Cl)c2)C1 (some centres undefined) | 1.43 | 1.2 | 4.46
COc1cccc(Nc2nccc(-c3c(-c4cccc(NC(=O)c5c(F)cccc5F)c4)nn4ccccc34)n2)c1 | 5 | 13.3 | 5.92
O=C1COC2(CN1C1CCN(Cc3ccc(O)c(Cl)c3)C1)c1ccccc1-c1ccccc12 (centres undefined) | 9.11 | 7.57 | 5.67
CCC(CC)(Cc1ccccc1)NC(=O)[C@H](Cc1ccc(OC)c(OC)c1)Nc1ccc(C#N)c2ccccc12 | 2.88 | 2.31 | 3.47
O=C(NCc1ccc(Cl)cc1)c1ccc(CN2CCCN(Cc3cccc(O)c3)CC2)cc1 | 0.86 | 0.62 | 2.04
O=C(NC(=S)NCc1ccncc1)c1ccccc1 | 2.06 | -1.93 | 1.6
Cc1nc(-c2nc(NCCc3cnccn3)ncc2-c2ccsc2)sc1C | 0.04 | 0.59 | -2.39
CCNC(=O)c1ccc2c(c1)c(C)c(C)n2Cc1ccc(F)cc1 | 0.6 | -0.64 | 1.15
COc1ccc2c(NN=Cc3ccccn3)ccnc2c1 | 13.7 | 11.8 | 11.3
CS(=O)(=O)c1cccc(-c2cnc3[nH]cc(-c4ccc(C(=O)O)cc4)c3c2)c1 | 1.01 | -0.81 | 1.75
Cc1n[nH]c2cc(Nc3ccnc(Nc4ccc(CN5CCOCC5)cc4)n3)ccc12 | 12.7 | 9.89 | 14.2
CCc1cn2c3c(cc(C(=O)N[C@@H](Cc4ccccc4)[C@H](O)CNC4CCCC4)cc13)N(C)S(=O)(=O)CC2 | 8.55 | 9.26 | 5.93
CC1(C)NC(N)=NC(=N)N1OCCCc1cc(Cl)c(Cl)cc1Cl | 3.14 | 2.31 | 2.77
CCc1c(C(=O)NC2CCC(N3CCC(c4ccccc4C)CC3)CC2)[nH]c2ccc(Br)cc12 (centres undefined) | 5.69 | 5.55 | 3.97
Cc1cccc2nc(-c3cccc(-c4cccc(NC(=O)COc5ccccc5C(N)=O)c4)c3)[nH]c12 | -0.32 | 3.3 | 2.14
CCCCCN1CCC(NS(=O)(=O)c2ccc(C(=O)Nc3cccc(C(F)(F)F)c3)cc2)C1 (centres undefined) | 8.42 | 2.22 | 2.26
O=C(/C=C/c1ccc(Cl)c(Cl)c1)NCCCCCN1CCCC(CNC(=O)Nc2ccc(Oc3ccccc3)cc2)C1 (centres undefined) | -0.78 | 0.69 | 0.61

SMILES | inhibition [1] [%] | inhibition [2] [%] | inhibition [3] [%]
COc1ccc(-c2cccc(CNC3CCN(C)CC3)c2)cc1S(=O)(=O)NCc1ccccc1 | 4.97 | 4.06 | 4.42
CN/C(=N\O)NCCN(C)C | 3.01 | 4.18 | 3.91
CN(C)C(=O)CN1CCN(c2ncnc(N3CCc4c([nH]c5ccccc45)[C@@H]3c3ccc4c(c3)CCO4)n2)CC1 | 4.28 | 1.61 | -0.47
Cc1cc(Nc2ncc(C#N)c(Nc3ccccc3C(N)=O)n2)ccc1N1CCN(C)CC1 | 79.2 | 78.8 | 65.4
Cc1cc(NC(=O)c2ccco2)ccc1OC1CCN(Cc2ccc(C#N)cc2)CC1 | 1.63 | 1.09 | 1.11
COc1ccc(CCNCCCCCCNCCc2ccc(OC)c(OC)c2Cl)c(Cl)c1OC | 0.05 | -0.34 | 0.35
COc1ccc(CNC2CCN(C)CC2)cc1-c1ccc(S(=O)(=O)NC2CCC2)c(C)c1 | 0 | -0.22 | -0.25
Cc1cc(N2CCC(NS(=O)(=O)c3cccc4cccnc34)CC2)nc(Nc2cccc(C#N)c2)n1 | 51.5 | 54.4 | 44.4
CC(C)CCN1CCC(Oc2ccc(NC(=O)c3cccs3)cc2Cl)C1 (centres undefined) | 10.2 | 11.8 | 9.02
Nc1nccc2ccc(OC3CCCCC3)cc12 | 0.26 | 1.26 | 1.91
NC1CCN(Cc2ccc(-c3ccc(-c4nc5ccccc5[nH]4)cc3)cc2)C1 (centres undefined) | 12.9 | 10.4 | 5.07
Brc1ccsc1-c1nc(NCCC(c2ccccc2)c2ccccc2)no1 | -0.74 | 0.55 | 0.06
CC(C)(Oc1c(C2CCN(CCCCNC(=O)c3ccc(-c4ccc(Cl)cc4)cc3)CC2)ccc2c1CCCC2)C(N)=O | -2.15 | -0.94 | -1.84
O=C(NC1CC1)c1cnc(N2CCC(c3ccccc3)CC2)c(Cl)c1 | 2.86 | 6.43 | 3.1
COc1ccc(CNCCCCCCNCCc2ccc(Cl)cc2)cc1OC | 1.25 | 1.81 | 3.24
Nc1ncc(-c2ccc3nccc(-c4ccncc4)c3c2)cc1S(=O)(=O)N1CCCCC1 | 12.9 | 11.3 | 7.55
Cc1cc(=NN=Cc2ccccc2Cl)c2ccc(F)cc2[nH]1 | 6.47 | 6.14 | 3.93
CCc1ccc(C2CCN(CCCCNC(=O)c3ccc(-c4ccc(C#N)cc4)cc3)CC2)c(OCCO)c1 | 0.42 | 3.19 | 1.5
OC(c1nnc(S)n1-c1ccccc1)C(O)c1nnc(S)n1-c1ccccc1 (centres undefined) | 10.1 | 8.57 | 10
Nc1ncc(Cc2ccc3c(ccc4ccccc43)c2)c(N)n1 | 14.2 | 12.7 | 11.9
O=C(NCCCCNCC(Cc1cccc(O)c1)c1ccccc1)c1ccc(NC(=O)c2ccc(Cl)cc2)cc1 (centres undefined) | -0.19 | -3.38 | -1.18
CN1CCCc2cc(NC(=O)c3cc(-c4ccc(Cl)cc4)cs3)ccc2C1 | 2.24 | 0.77 | 1.79
Cc1cc(O)nc(NC(=N)NOCc2ccccc2)n1 | -1.66 | 1.03 | 1.07

From ChEMBL document CHEMBL3433997, “St. Jude Leishmania screening dataset” (2016)
